Assay results reported in PubChem BioAssay (NCATS).
Calls of active or inactive are those of the source. The call rests on the fitted dose curve; in most records, active means well fitted inhibition curve with a large enough effect; inconclusive means small, poorly fitted or top-dose-only effect; inactive means flat fitted curve, though single readings scatter.

What follows are molecules tested against DNA dC->dU-editing enzyme APOBEC-3G (Homo sapiens) (UniProt Q9HC16) (assay: qHTS for inhibitors of Vif-A3G interactions: Validation (AID 588379; further: 0% is about no effect)). Conditions: Vif-A3G protein interaction assay; series mostly up to 46.1 µM; activity change, negative = inhibition: at the top concentration.
Chain of DNA dC->dU-editing enzyme APOBEC-3G (Homo sapiens) (Q9HC16 whole entry, looked up): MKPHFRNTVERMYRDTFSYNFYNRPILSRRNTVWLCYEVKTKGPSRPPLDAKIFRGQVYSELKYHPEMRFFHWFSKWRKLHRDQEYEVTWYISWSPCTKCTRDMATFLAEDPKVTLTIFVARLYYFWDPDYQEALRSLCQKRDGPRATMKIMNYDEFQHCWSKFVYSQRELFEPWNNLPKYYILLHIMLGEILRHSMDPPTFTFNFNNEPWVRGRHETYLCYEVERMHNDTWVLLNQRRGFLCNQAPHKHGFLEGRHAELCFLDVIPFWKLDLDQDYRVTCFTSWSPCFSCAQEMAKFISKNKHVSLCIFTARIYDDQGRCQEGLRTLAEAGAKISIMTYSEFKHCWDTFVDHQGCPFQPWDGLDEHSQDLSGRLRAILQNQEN
Excerpt: The recent discovery and characterization of host restriction factors, which provide a potent defense to invading retroviruses, has provided new targets for antiviral drug development. APOBEC3G (A3G) and APOBEC3F (A3F) are potent cytidine deaminases that block HIV-1 replication; HIV-1 expresses the Vif protein, which counteracts A3G and A3F by binding to them and inducing their proteasomal degradation.
The Vif-A3G and Vif-A3F interactions provide two potential targets for development of small molecules which can interfere with the ability of Vif to degrade A3G or A3F. […] To identify inhibitors that can interfere with Vif mediated degradation of A3G and A3F, we have developed Hela cell lines that stably express A3G or A3F tagged with eYFP at the C-terminal end (A3G-eYFP or A3F-eYFP, respectively) and Vif. In the absence of an inhibitor, Vif induces degradation of A3G-eYFP and A3F-eYFP, and the cells are not fluorescent. In the presence of an inhibitor, it is expected that Vif will be unable to degrade A3G-eYFP and/or A3F-eYFP, resulting in an increase in yellow fluorescence. In this assays Vif A3G was screened against the Molecular Library Small Molecile Repository (MLSMR).
NIH Chemical Genomics Center [NCGC]
NIH Molecular Libraries Probe Centers Network [MLPCN]
Assay Submitter (PI): Vinay Pathak, National Cancer Institute
5 uL of 700 cells/well of A3G-YFP cells are dispensed into black, clear bottom plates. The plates are incubated overnight at 37 deg C. 23 nL of compounds are added by pintool. The plates are incubated overnight at 37 deg C and then read on the TTP Acumen (Ex 488/ Em 500-530).

Compound	activity change, negative = inhibition	outcome
N[C@H](Cn1ccc(=O)c(O)c1)C(=O)O	-2.53% (inactive)	–
OC[C@H]1O[C@@H](n2cnc3c(NCc4ccco4)ncnc32)[C@H](O)[C@@H]1O	-6.39% (inactive)	–
CC(=O)Oc1c(C)c(C)c2c(c1C)CCC(C)(CCCC(C)CCCC(C)CCCC(C)C)O2 (stereo not given)	-0.97% (inactive)	–
Cc1[nH]ccc2c1[nH]c1cc(=O)ccc12	-0.778% (inactive)	–
CCCCCCCCCCCCCC(=O)O[C@H](CC(=O)O)C[N+](C)(C)C	0.963% (inactive)	–
C=C(C)[C@H]1CC=C(C)C(=O)C1	-6.14% (inactive)	–
COc1c(-c2ccc(O)c(O)c2)oc2cc(O)cc(O)c2c1=O	0.0615% (inactive)	–
O=c1[nH]cnc2c1ncn2C1OC(CO)C(O)C1O (stereo not given)	0.0474% (inactive)	–
O=C1C=CC2=C3c4cc(O)c(O)cc4CC3(O)COC2=C1O (stereo not given)	3.96% (inactive)	–
C/C(=C\COc1cc(=O)[nH]c2ccccc12)CCC(O)C(C)(C)O (stereo not given)	2.85% (inactive)	–
COc1cc2ccc(=O)oc2cc1O	3.58% (inactive)	–
O=[N+]([O-])c1cccc2c[nH]nc12	-0.349% (inactive)	–
N[C@H](C(=O)O)c1ccc(O)c(C(=O)O)c1	2.95% (inactive)	–
CN=C1N[C@H](c2ccccc2)N(c2ccccc2)S1	-0.674% (inactive)	–
O=c1cc(-c2ccc(O)c(O)c2)oc2cc(OC3OC(CO)C(O)C(O)C3O)cc(O)c12 (stereo not given)	-3.43% (inactive)	–
Cc1cc(C)c(S(=O)(=O)Nc2ccccc2C(F)(F)F)c(C)c1	-9.88% (inactive)	–
CC1(C)Oc2ccc(C#N)cc2[C@H](N2CCCC2=O)[C@H]1O	–	inactive
CS(=O)(=O)c1ccc(Cn2c3c(c4cc(F)cc(F)c42)CCC[C@H]3CC(=O)O)cc1	-3.29% (inactive)	–
COc1ccc2c(c1)[C@@]1(C)CCC[C@](C)(CO)C1CC2 (stereo not given in full)	-0.602% (inactive)	–
CCCCCCCNS(=O)(=O)c1cccc2c(Cl)cccc12	1.82% (inactive)	–

Compound	activity change, negative = inhibition	outcome
Clc1cccc2c1CN(C1=NCCN1)C2	1.18% (inactive)	–
N[C@@H](C(=O)O)c1ccc(O)c(C(=O)O)c1	-1.32% (inactive)	–
CC[C@@]12CCCN3CCc4c(n(c5ccccc45)[C@](O)(C(=O)OC)C1)[C@H]32	2.54% (inactive)	–
CCCC[P+](CCCC)(CCCC)Cc1ccc(NC(=O)[C@@H](Cc2ccc3ccccc3c2)NC(=NC2CCCCC2)NC2CCCCC2)cc1	-1.96% (inactive)	–
COc1cc2c3cc1Oc1c(OC)c(OC)cc4c1[C@@H](Cc1ccc(O)c(c1)Oc1ccc(cc1)C[C@@H]3N(C)CC2)N(C)CC4	-6.15% (inactive)	–
Oc1cc2c(c(Cl)c1O)CCNC[C@H]2c1ccccc1	-0.283% (inactive)	–
COc1c(O)cc2oc3cc(O)c(CC=C(C)C)c(O)c3c(=O)c2c1CC=C(C)C	4.6% (inactive)	–
COc1cc(/C=C\c2ccc(OC)cc2OC)cc(OC)c1	-4.89% (inactive)	–
Cc1c(CC(C)(C)C(=O)O)n(Cc2ccc(Cl)cc2)c2ccc(F)cc12	-6.55% (inactive)	–
Cn1cc(C(F)(F)F)nc1-c1ccc(OC[C@@H](O)CNCCOc2ccc(O)c(C(N)=O)c2)cc1	3.34% (inactive)	–
O=C(/C=C/c1ccc(O)c(O)c1)OC(Cc1ccc(O)c(O)c1)C(=O)O (stereo not given)	-5.35% (inactive)	–
CCCNC(=O)N1N=C(c2ccc(N)cc2)c2cc3c(cc2[C@H]1C)OCO3	6.68% (inactive)	–
CC1(C)[C@@H](O)CC[C@]2(C)C3C(=O)C=C4C5C[C@@](C)(C(=O)O)CC[C@]5(C)CC[C@@]4(C)[C@]3(C)CC[C@@H]12 (stereo not given in full)	-2.72% (inactive)	–
CC1=CC(=O)CC(C)(C)C1(O)/C=C/C(C)=C\C(=O)O (stereo not given)	-3.96% (inactive)	–
CN1CCc2cccc3c2[C@@H]1Cc1ccc(O)c(O)c1-3	-4.53% (inactive)	–
N#C/C(=C\c1ccc(O)c(O)c1)C(=O)NCCCCc1ccccc1	-19.6% (inactive)	–
COC(=O)C1=C(C)NC(C)=C(C(=O)OCCSc2ccccc2)[C@@H]1C	-3.2% (inactive)	–
Nc1ccccc1C(=O)CC(N)C(=O)O (stereo not given)	3.06% (inactive)	–
C=CC(C)(O)CCC=C(C)C (stereo not given)	-0.375% (inactive)	–
COc1cc2c(cc1OC)C(=O)Cc1ccc3c(c1CN(C)CC2)OCO3	-1.1% (inactive)	–
